Shown are actives, neighbours in structure and some others; about 1.5% of the full set was active somewhere.
PLC-gamma1 inh: inhibitors of human phospholipase C gamma1; AID 720700; 0.84% of 370,000 active; P19174; purified PLC-gamma1, fluorogenic substrate, fluorescence; inhibition, % at 12.2 µM; in the data active = inhibition above about 9.5%
PLC-beta3 inh: inhibitors of human phospholipase C beta3; Q01970; Purified PLC-beta3, fluorogenic substrate, fluorescence; inhibition, % at 12.2 µM; 0.18% of 370,000 active; AID 720704; in the data active = inhibition above about 11%
HGIII-sPLA2 inh: Blocks human group III sPLA2 activity; QFRET BODIPY PC-A2 liposome hydrolysis, fluorescence; inhibition, % at 12.2 µM; 0.56% of 370,000 active; AID 743126;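 active = inhibition above mean plus 3 SD of compounds lying within the high and low control bounds, cut at about 19% in these data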
DAGLB inh: blocks human DAGLB lipase activity; Q8NCG7; HEK293T DAGLB membrane lysate, EnzChek fluorogenic substrate; inhibition, % at 5.17 µM; 0.059% of 340,000 active; in the data active = inhibition above about 34%
sPLA2 confirm: human GIII-sPLA2 inhibition, confirmation | shares compounds with HGIII-sPLA2 inh | inhibition, % at 12.2 µM | recombinant hGIII-sPLA2, BODIPY PC-A2 QFRET fluorescence | 34% of 2,000 active;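 active = mean inhibition across triplicates above the hit cutoff set in the earlier primary screen, cut at about 19% in these data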
535nm interf: optically interferes with 535nm fluorescence in sPLA2 counter-screen | 8.5% of 2,000 active | AID 743282 | inhibition, % at 12.2 µM | shares compounds with HGIII-sPLA2 inh | BODIPY FL product fluorescence interference, QFRET;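 active = average inhibition above the solvent-only control mean plus 3 SD, cut at about 6% in these data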
535nm interf DR: 535nm optical interference dose response, HGIII-sPLA2 counter-screen; shares compounds with HGIII-sPLA2 inh; BODIPY FL product fluorescence interference, cell-free; IC50, µM; 240 tested, under 10 active; AID 743455;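 active = IC50 at or below 10 µM; inactive = IC50 above 10 µM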
Large screens that a line does not name were inactive (follow-up assays come after a bar, where shown).

COC(CNC(=O)[C@H](Cc1ccccc1)NC1(C(=O)NC2CCCCC2)CCC1)OC	none (no result: DAGLB inh)
S=C(NC1CCCC1)NC1CC1	HGIII-sPLA2 inh 21 | sPLA2 confirm inactive | 535nm interf inactive
O=C(c1ccc(F)cc1)C1CCN(c2ncnc3sccc23)CC1	none (no result: DAGLB inh)
C/C=C/C=C/C(=O)N1C[C@H](C)N(C)C[C@H]1C	none (no result: DAGLB inh)
O=S1(=O)CC2c3ccccc3CN2CN1CCc1ccccc1 (stereo not drawn)	none (no result: DAGLB inh)
COc1cc(C(C)=O)ccc1OCC(O)CN(CCO)Cc1ccccc1 (stereo not drawn)	none
CC(=O)C1=C(C)NC(SCC(N)=O)=C(C#N)C1c1sccc1C (stereo not drawn)	HGIII-sPLA2 inh 22.6 | sPLA2 confirm inactive | 535nm interf inactive
CC(C)C(N)c1csc(NC(=O)Nc2cccc(Cl)c2)n1 (stereo not drawn)	HGIII-sPLA2 inh 22 (no result: DAGLB inh) | sPLA2 confirm inactive | 535nm interf inactive
COC(=O)c1c(NC(=O)CSc2nc3ccccc3c(=O)n2Cc2ccco2)sc(C)c1C	HGIII-sPLA2 inh 19 | sPLA2 confirm inactive | 535nm interf inactive
CCOC(=O)c1sc(=S)n(-c2ccc(OC)cc2)c1N	HGIII-sPLA2 inh 25 (no result: DAGLB inh) | sPLA2 confirm inactive | 535nm interf inactive
CN(C)c1ccc(NC(=O)c2cccc(C(=O)Nc3ccc(N(C)C)cc3)n2)cc1	HGIII-sPLA2 inh 28 | sPLA2 confirm 36 | 535nm interf inactive | 535nm interf DR inactive
COc1ccc(C(=O)NC(=S)NNC(=O)[C@H]2C[C@@H]2c2ccccc2)cc1OC	HGIII-sPLA2 inh 21 | sPLA2 confirm 40 | 535nm interf inactive | 535nm interf DR inactive
N#CCCCc1cn(-c2ccc(-c3noc4c3C(=O)N(CC(=O)N3CCOCC3)CC4)cc2)nn1	none (no result: DAGLB inh)
Cc1cc([N+](=O)[O-])nn1CCCC(=O)Nc1cc(Oc2ccccc2)cc([N+](=O)[O-])c1	none
Cc1ccc(S(=O)(=O)NCC(=O)N2CCN(c3ccccn3)CC2)cc1C	none (no result: DAGLB inh)
CCNC(=O)C1(C)CCN(C(=O)c2cc(OC)c(OC)c(OC)c2)C1 (stereo not drawn)	none (no result: DAGLB inh)
CC(C)(C)OC(=O)NCc1ccccc1/C=C/S(=O)(=O)NCc1ccccc1	none (no result: DAGLB inh)
COc1ccc(C(=O)NC(=S)NNC(=O)c2c(-c3ccccc3)noc2C)cc1OC	HGIII-sPLA2 inh 20 (no result: DAGLB inh) | sPLA2 confirm 29 | 535nm interf inactive | 535nm interf DR inactive
Cc1ccc(S(=O)(=O)N2CCCC(C(=O)NCCN3CCC(Cc4ccccc4)CC3)C2)cc1 (stereo not drawn)	none (no result: DAGLB inh)
Clc1ccc2nc(CNc3nc(N4CCOCC4)nc4c3ncn4-c3ccsc3)[nH]c2c1	none (no result: DAGLB inh)
CC1(C)CC2C1CCC1(O)CC2(C)CCC1N(O)c1ccc(C(=O)NCCO)cn1 (stereo not drawn)	HGIII-sPLA2 inh 21 | sPLA2 confirm 24 | 535nm interf inactive
Cc1onc(-c2ccccc2)c1C(=O)NNC(=S)NC(=O)c1ccc2c(c1)OCO2	HGIII-sPLA2 inh 27 | sPLA2 confirm 43 | 535nm interf inactive | 535nm interf DR inactive
CCOC(=O)c1cc2sccc2n1CC(=O)Nc1ccc(OC)cc1OC	HGIII-sPLA2 inh 20.9 | sPLA2 confirm inactive | 535nm interf inactive
O=C(Cc1cnn(-c2ccccc2)c1)c1ccc(O)c(O)c1O	HGIII-sPLA2 inh 24.1 | sPLA2 confirm inactive | 535nm interf inactive
CC1CCCN(CCCNS(=O)(=O)c2cc3c(cc2Br)CCN3C(=O)C2CC2)C1 (stereo not drawn)	none (no result: DAGLB inh)
Cc1sc(NC(=O)CSc2nnnn2C2CCCC2)c(C#N)c1C	none
S=c1[nH]nc(-c2ccc(Cl)cc2)n1/N=C/C=C/c1ccco1	HGIII-sPLA2 inh 24.7 (no result: DAGLB inh) | sPLA2 confirm 29.8 | 535nm interf inactive
Nc1[nH]c(C(=O)c2ccccc2)c(-c2ccc(Cl)cc2)c1C(=O)NCCC1=CCCCC1	none (no result: DAGLB inh)
O=C1c2ccccc2C(=O)N1CCCCN(C(=O)c1cc([N+](=O)[O-])cc([N+](=O)[O-])c1)c1ccc(Cl)cc1	none
O=C(NCc1cccs1)c1csc2c1CCCCC2	none
O=C(NCc1ccc(C(=O)N2CCOCC2)cc1)c1cccc(Br)c1	none (no result: DAGLB inh)
COc1ccc(NC(=S)NCc2ccc3c(c2)cc(C)n3C)cc1	HGIII-sPLA2 inh 22.4 | sPLA2 confirm inactive | 535nm interf inactive
O=C(OCc1ccccc1)N1CCC2CC1c1ccc(N3CCNCC3)cc12 (stereo not drawn)	HGIII-sPLA2 inh 30.9 | sPLA2 confirm inactive | 535nm interf inactive
NC(=O)Cc1cn(-c2ncc(C(F)(F)F)cc2Cl)c2ccccc12	HGIII-sPLA2 inh 34.3 | sPLA2 confirm inactive | 535nm interf inactive
C[C@H]1[C@H](NC(=O)c2ccc(Cl)c(C(F)(F)F)c2)CC[C@@]23CCCN2C(=O)CCC[C@@H]13	none (no result: DAGLB inh)
Cc1ccc(C(NC(=O)N2CCOCC2)C(Cl)Cl)cc1F (stereo not drawn)	none
O=C(NNC(=O)c1ccc2ccccc2c1O)c1ccccc1Cl	HGIII-sPLA2 inh 30.8 | sPLA2 confirm 36.6 | 535nm interf inactive | 535nm interf DR inactive
O=C(O)CNS(=O)(=O)Cc1ccccc1	HGIII-sPLA2 inh 20 | sPLA2 confirm inactive | 535nm interf inactive
COc1ccc(S(=O)(=O)N2CCN(CCOc3ccccc3Cl)CC2)cc1OC	none
Cc1ccccc1NC(=O)NNC(=O)c1ccc2ccccc2c1O	HGIII-sPLA2 inh 38.5 | sPLA2 confirm 28.5 | 535nm interf inactive | 535nm interf DR inactive
COc1ccc(NC(=O)NNC(=O)c2ccc3ccccc3c2O)cc1OC	HGIII-sPLA2 inh 28.1 | sPLA2 confirm 28.0 | 535nm interf inactive | 535nm interf DR inactive
Cc1c(Cl)c(C(=O)NNC(=S)NCc2ccco2)nn1C	HGIII-sPLA2 inh 35.1 | sPLA2 confirm 41.2 | 535nm interf inactive | 535nm interf DR inactive
CC12CN3CC(C)(CN(C1)C3c1ccc3c(c1)OCO3)C2 (stereo not drawn)	none
CCCCNC(=O)C[C@H]1C[C@@]2(C(=O)OC)C(=C[C@H](C(C)C)O[C@@H]2C2CC2)N(Cc2ccc3c(c2)OCO3)C1=O	none (no result: DAGLB inh)
O=C(NC(=S)NCCN1CCOCC1)c1ccc(Cl)cc1Cl	HGIII-sPLA2 inh 21.2 | sPLA2 confirm inactive | 535nm interf inactive
CN(CCc1ccccc1)C(=O)c1cc2ccccn2n1	none (no result: DAGLB inh)
CCOCCCNC(=O)CN1C(=O)COc2ccc(S(=O)(=O)N3CCCCCC3)cc21	none
COc1ccccc1NC(=O)NNC(=O)c1ccc2ccccc2c1O	HGIII-sPLA2 inh 30.0 | sPLA2 confirm 35.9 | 535nm interf inactive | 535nm interf DR inactive
CCCC1CCC2(CC1)CCC2OC(=O)Nc1c(OC)cccc1OC (stereo not drawn)	none (no result: DAGLB inh)
COc1ccccc1CCn1cnc(-c2cccc(Cl)c2)c1CC(C)C	none (no result: DAGLB inh)
CCOC(=O)c1cccc(NC(=O)CN(C)S(=O)(=O)c2cc3ccccc3s2)c1	none (no result: DAGLB inh)
CCOCCCNC(=O)C1(O)c2ccccc2NC(=O)N1c1ccc(Cl)c(Cl)c1 (stereo not drawn)	none
CCOc1ccc(Cl)cc1-c1cc(C(=O)Nc2ccc(OC)cc2OC)[nH]n1	none (no result: DAGLB inh)
